From PubChem BioAssay (NCI)
About 79,000 compounds went through this panel and 15% of them were active in at least one assay; those are over-represented in the sample as a whole. A number with no mark means an inactive call. Activity calls are given as the source filed them. Rule as the data show it: active = growth inhibition above about 70%; inactive = the rest.

Assay: NCI Yeast Anticancer Drug Screen. Data for the rad50EPP+ strain (AID 151);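 also: 0% = growth of vehicle-treated control cultures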
Settings: S. cerevisiae rad50 mutant strain, stronger effect = higher value
Protocol: Growth inhibition of yeast strains with defined genetic alterations is measured as a screen for potential anti-cancer activity. Selected strains with alterations in DNA damage repair or cell cycle control were exposed to compounds and growth inhibition was measured relative to vehicle treated controls. The strain used in this assay is rad50EPP+

Structure (SMILES) | growth inhibition (at 1.2 µM) | growth inhibition (at 3.7 µM) | growth inhibition (at 11.0 µM) | growth inhibition (at 33.0 µM) | growth inhibition (at 100.0 µM)
NC(=O)C(=O)NNc1ccccc1 | 9% | 29% | 60% | 85% (active) | 96% (active)
CCN(CC)CCNc1ccc2ncn3c4cc(OC)c(OC)c(=O)c4c(O)c1c23 | 1% | 3% | 11% | 20% | 26%
CCCCNC1CCC2(SCCS2)c2[nH]c3ccccc3c21 (stereo not given) | -2% | -1% | -2% | -4% | 7%
COc1ccc(C(=O)C(CN(C)C)CN(C)C)cc1 | 10% | 19% | 9% | 13% | 17%
CN(C)/C=C/c1nnc([N+](=O)[O-])s1 | 1% | 12% | 35% | 65% | 96% (active)
CCOC(=O)C1N=[N+](c2ccccc2)C(=O)/C1=C\n1c(=S)[nH]c2ccc([N+](=O)[O-])cc21 (stereo not given) | 0% | 1% | 4% | 2% | 6%
NC1=NNC2(C(N)=N1)c1ccccc1-c1ccccc12 | 3% | 7% | 2% | 44% | 76% (active)
C=C1C(=O)OC2CC1C(OC(C)=O)C/C(C)=C/CC/C(C)=C\CCC2(C)O (stereo not given) | 15% | 42% | 40% | 31% | 18%
